The supplement of paper PMC10338343
± gives the standard deviation.

Columns and labels:
[1] = tested on: MILI (PIWIL2) piRISC loaded with L1MC piRNA (26 nt); assay: pre-steady-state target cleavage rate (min^-1); guide: L1MC piRNA 5'p-UAACUAAAUACUAUGCAAGCUGUAGG; higher = faster piRNA-guided slicing of the target;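 also: 1 nM active piRISC with 0.1 nM target library at 33 °C single turnover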
How it was run: (§1)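 The pre-steady-state cleavage rate was calculated from a burst-and-steady-state fit. Data came from Cleave-'n-Seq, in which […] transcribed, DNA-blocked target RNA library was mixed with 1 nM active affinity-purified piRISC carrying one synthetic guide, with or without 500 nM GTSF1 partner protein, in HEPES–potassium acetate buffer at 33 °C for 0–8 or 0–960 min. Uncleaved targets were sequenced and normalised to depth and to weakly complementary targets, three trials were pooled, and k3 was capped at 0.0001 min^-1.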

[2] = tested on: EfPiwi piRISC loaded with L1MC piRNA (26 nt); assay: pre-steady-state target cleavage rate (min^-1); auxiliary factor: 500 nM Ephydatia muelleri Gtsf1; guide: L1MC piRNA 5'p-UAACUAAAUACUAUGCAAGCUGUAGG; MIWI and MILI are mouse PIWI proteins and EfPiwi is from a freshwater sponge; tags in brackets are library labels; higher = faster piRNA-guided slicing of the target
How it was run: as §1

[3] = auxiliary factor: 500 nM mouse GTSF1
[4] = auxiliary factor: none (no GTSF1)

Sequence | pre-steady-state target cleavage rate [1, 3] | pre-steady-state target cleavage rate [1, 4] | pre-steady-state target cleavage rate [2]
UCCUGGAACAGCUUGCGUAGUAUUUAGUUA | 0.277 ± 0.016 | 0.00716 ± 0.0018 | 0.00807 ± 0.0034
UCCUGGAACAGCUUGAAUAGUAUUUAGUUA | 0.243 ± 0.023 | 0.00657 ± 0.0025 | 0.0656 ± 0.017
UCCUGGAUCGCUUGCAUAGUAUUUAGUUA | 0.29 ± 0.012 | 0.00599 ± 0.0021 | 0.065 ± 0.011
UCCUCCUAGAGCUUGCAAAGUAUUUAGUUA | 0.14 ± 0.0099 | 0.00516 ± 0.002 | 0.0214 ± 0.006
UCCUGCUACAGGUUGCAUAGUAUAUAGUUA | 0.305 ± 0.036 | 0.00597 ± 0.0027 | 0.005 ± 0.0032
UCCUGGAUGACGUUGCAUAGUAUUUAGUUA | 0.176 ± 0.02 | 0.00683 ± 0.0027 | 0.00512 ± 0.0026
UCCUGCUACUGCUUGCAAAGUAUUUAGUUA | 0.0928 ± 0.013 | 0.00523 ± 0.0021 | 0.00588 ± 0.0023
UCCUGGUACAGCUUGCAUAGUAUAAUGUUA | 0.175 ± 0.036 | 0.00565 ± 0.0032 | 0.00312 ± 0.0026
UCCUGCUAGCAGCUUGCAUAGUAUUUAGUUA | 0.259 ± 0.014 | 0.00955 ± 0.0024 | 0.0598 ± 0.016
UCCUGGAUGUGCGUUGCAUAGUAUUUAGUUA | 0.145 ± 0.016 | 0.00925 ± 0.0032 | 0.00539 ± 0.0024
UCCUGCUACAGCAUGCAUAGUAAUUAGUUA | 0.225 ± 0.022 | 0.00692 ± 0.0027 | 0.007 ± 0.0024
UCCUCCUACAGCUUGCAAAGUAUAUAGUUA | 0.115 ± 0.015 | 0.00276 ± 0.0025 | 0.008 ± 0.0043
UCCUGGAUGAGCUAGCAUACUAUUUAGUUA | 0.0848 ± 0.017 | 0.00398 ± 0.0027 | 0.00286 ± 0.002
UCCUGGUACAUGCUUGCAUAGUAUUUAGUUA | 0.131 ± 0.018 | 0.00627 ± 0.0036 | 0.0077 ± 0.0034
UCCUGCUACAGCUUGCAUAGUAUUUAAGUUA | 0.365 ± 0.043 | 0.00882 ± 0.0027 | 0.00777 ± 0.0034
UCCUGCUACAGCUUGCAUAGUAUUAAGUUA | 0.245 ± 0.028 | 0.0047 ± 0.0024 | 0.0064 ± 0.0019
UCCUGCUAGAGCUUGCAUAGUAUUUAGUUA | 0.198 ± 0.017 | 0.00605 ± 0.0021 | 0.00838 ± 0.0023
UCCUGGUACAGGUUGCAUACUAUUUAGUUA | 0.111 ± 0.033 | 0.00543 ± 0.0028 | 0.00258 ± 0.002
UCCUGGAUCACCUUGCAUAGUAAUUAGUUA | 0.198 ± 0.03 | 0.00446 ± 0.0029 | 0.123 ± 0.049
UCCUCCUACAGGUUGCAUAGUAUUUUGUUA | 0.137 ± 0.021 | 0.00378 ± 0.0021 | 0.00418 ± 0.0015
UCCUCCUACAGCUUGCAUAGUAUUUACGUUA | 0.265 ± 0.029 | 0.00757 ± 0.0026 | 0.00783 ± 0.0029
UCCUGGAUGUCCUGCAUAGUAUUUAGUUA | 0.094 ± 0.013 | 0.00628 ± 0.0019 | 0.00358 ± 0.0026
UCCUGGAUCCGCUUGCAUAGUAUUUAGUUA | 0.297 ± 0.019 | 0.00868 ± 0.0026 | 0.146 ± 0.029
UCCUGGUACAGCUUGCAUAGUUAUUAGUUA | 0.0387 ± 0.015 | 0.00509 ± 0.0027 | 0.00325 ± 0.0025
UCCUGGUACAGGAUGCAUAGUAUUUAGUAA | 0.172 ± 0.021 | 0.00595 ± 0.002 | 0.00412 ± 0.002

Sequence | pre-steady-state target cleavage rate [1, 3] | pre-steady-state target cleavage rate [1, 4] | pre-steady-state target cleavage rate [2]
UCCUGGAACUGCAUGCAUAGUAUUUAGUUA | 0.224 ± 0.013 | 0.00585 ± 0.0025 | 0.0126 ± 0.0039
UCCUCCUACAGCUUGGCAUAGUAUUUAGUUA | 0.338 ± 0.057 | 0.00447 ± 0.0021 | 0.0133 ± 0.0047
UCCUGGUACAGCGUUGCAUAGUAUUUAGUUA | 0.196 ± 0.027 | 0.0109 ± 0.0053 | 0.00749 ± 0.0028
UCCUGGAUCAGCUUGCAUAGUAUUUAGUUC [g2:g22:cont:t1C] | 0.235 ± 0.016 | 0.00817 ± 0.0026 | 0.0501 ± 0.011
UCCUCCUACCAGCUUGCAUAGUAUUUAGUUA | 0.275 ± 0.017 | 0.00841 ± 0.0025 | 0.0186 ± 0.0056
UCCUGGAACAGCUUGCAUAGUAUAUUAGUUA | 0.247 ± 0.019 | 0.00778 ± 0.0024 | 0.0104 ± 0.0043
UCCUGCUACACUUGCAUAGUAUUUAGUUA | 0.268 ± 0.021 | 0.00611 ± 0.0023 | 0.00903 ± 0.0027
UCCUGGUACAGCUAGGAUAGUAUUUAGUUA | 0.191 ± 0.026 | 0.00723 ± 0.0022 | 0.00331 ± 0.0017
UCCUGGAUGUGCUUGCAUAGUAUUUAGUUUA | 0.141 ± 0.015 | 0.00735 ± 0.0032 | 0.00801 ± 0.0032
UCCUGGAUGUACUUGCAUAGUAUUUAGUUA | 0.0966 ± 0.016 | 0.0107 ± 0.0025 | 0.00383 ± 0.0029
UCCUGGAUCUCCUUGCAUAGUAUUUAGUAA | 0.203 ± 0.024 | 0.00367 ± 0.0019 | 0.00383 ± 0.0026
UCCUGGAUCAGCUAGGAUAGUAUUUAGUUA | 0.178 ± 0.013 | 0.00609 ± 0.0017 | 0.00257 ± 0.002
UCCUGGAACUGCUUGCAUAGUAUAUAGUUA | 0.128 ± 0.021 | 0.00491 ± 0.0025 | 0.0584 ± 0.021
UCCUCCUACAGCAUUGCAUAGUAUUUAGUUA | 0.228 ± 0.014 | 0.00746 ± 0.0025 | 0.0213 ± 0.0068
UCCUGGUACAGCUUGCAUAGUAUUUAUUUA | 0.166 ± 0.037 | 0.0109 ± 0.0041 | 0.00732 ± 0.0063
UCCUGGAUGAGCUUGCAUAGUUUUUAGUUA | 0.0248 ± 0.0073 | 0.00471 ± 0.0024 | 0.00485 ± 0.002
UCCUGGAAAGCUUGCAUAGUAUUUAGUUA | 0.276 ± 0.016 | 0.00624 ± 0.0022 | 0.035 ± 0.0098
UCCUCCUACAGCUUGCAUAGUAUUUAGUAA | 0.246 ± 0.021 | 0.00585 ± 0.0026 | 0.0113 ± 0.005
UCCUGCUACAGGUUGCAUAGUUUUUAGUUA | 0.0345 ± 0.007 | 0.0063 ± 0.0021 | 0.00998 ± 0.0028
UCCUGGAACAGCUUGCUAAGUAUUUAGUUA | 0.129 ± 0.015 | 0.00361 ± 0.0028 | 0.00374 ± 0.0032
UCCUGGAUGAGCUGUGCAUAGUAUUUAGUUA | 0.191 ± 0.013 | 0.0151 ± 0.0044 | 0.0255 ± 0.0063
UCCUCCUACAGCAUGCAUAGUAUUAAGUUA | 0.2 ± 0.023 | 0.00348 ± 0.0026 | 0.00654 ± 0.0033
UCCUGGUACAGCUUGCAAGUAUUUAGUUA | 0.113 ± 0.014 | 0.00636 ± 0.0022 | 0.00546 ± 0.0031
UCCUGCAACAGCAUGCAUAGUAUUUAGUUA | 0.329 ± 0.023 | 0.00926 ± 0.0035 | 0.0232 ± 0.0055
UCCUCCUACAGGUUGCAAAGUAUUUAGUUA | 0.142 ± 0.0086 | 0.00921 ± 0.002 | 0.0547 ± 0.011
